Inconclusive results are not listed. Calls of active or inactive are those of the source.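 The calls were made as follows, unless noted: active = Her2 level under about 52% in both replicate screens, with viability over 70% of control (limit read from the data); inconclusive = Her2 under the limit in one screen only, or viability under 70%; inactive = Her2 level above the set limit.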
How the values were obtained:
[1] = reducers of endogenous Her2 protein level, primary screen, SKBR3 breast tumor cells, AlphaScreen, ATP viability (AID 461); details: 18-24 h, measured here: SKBR3 viability, ATP luminescence, at 10 µM;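 as to Her2 level: lower value means less Her2 protein in the cells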;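 as to viability: percent of carrier control wells set as 100% viability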
[2] = target: Receptor tyrosine-protein kinase erbB-2 (Homo sapiens) (UniProt P04626); assay: as above; details: 18-24 h, at 10 µM, stronger effect = lower value
[3] = SK-BR-3 cell growth inhibitors, pilot screen, 24 h, human (AID 572;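 active = viability at or below 10% of carrier control in both of two separate runs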;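 also: compound exposure lasted between 18 and 24 h rather than exactly 24 h; 100% = carrier-treated control wells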); details: SK-BR-3 viability, CellTiter-Glo luminescence, at 10 µM, stronger effect = lower value
[4] = HUVEC growth inhibition – cell-based, human, primary screen (AID 575;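 active = viability at or below 30% in both replicate assays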;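 also: 100% = median of untreated cell wells with 0.1% DMSO on each plate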); details: HUVEC proliferation, CellTiter-Glo luminescence, 72 h; at 10 µM; stronger effect = lower value
[5] = growth inhibitors of H69AR lung tumor, primary screen, human, duplicate replicates (AID 580;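 active = viability at or under a set limit in both replicates, limit being median viability minus 3 SD, cut at about 48% in these data, passing the limit was not always enough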;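 also: 100% = mean luminescence of untreated wells and 0% = no signal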); details: H69AR lung tumor cells viability, ATP luminescence, 72 h; at 10 µM; stronger effect = lower value
[6] = reversal of MRP1-mediated doxorubicin resistance, pilot screen, H69AR cells, doxorubicin co-treatment (AID 601;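 active = viability loss from added drug above about 55%, and viability with drug at most 40%, in both replicates, limit read from the data, passing the limit was not always enough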); details: CellTiter-Glo, 72 h, at 10 µM; for differential viability (reversal): stronger effect = higher value
[7] = 384-well plate pilot, post-Golgi transport modulator project, inhibition of yeast transport mutant growth (AID 636; in the data active = inhibition above about 31%); details: absorbance 615 nm, about 18 h, stronger effect = higher value
[8] = growth suppression of yeast trafficking mutant, preliminary HTS, modulators of trafficking downstream of Golgi apparatus project, 1536-format plate, OD 615 nm (AID 637; in the data active = inhibition above about 30%); details: yeast transport mutant growth, absorbance 615 nm, 18 h; stronger effect = higher value
[9] = OD615 S. cerevisiae growth inhibition, permissive medium, pilot counter-assay, permissive growth control for S. cerevisiae lifespan shortening project (AID 705;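 active = growth inhibition above 25% in both replicates, a cutoff set 3 SD above the mean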); details: OD615, 24 h, at 10 µM, stronger effect = higher value
[10] = Restrictive medium S. cerevisiae growth inhibition, OD615, pilot screen of yeast lifespan reduction project, restrictive growth control (AID 706;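 active = growth inhibition above a set limit, 3 SD over mean compound inhibition, in both replicates, cut at about 43% in these data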;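 also: modified DeaD lifespan yeast strain shifted to restrictive glucose medium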); details: OD615, 48 h, at 10 µM, stronger effect = higher value
[11] = viability gain of MRP-1-high H69AR cells under doxorubicin, pilot screen, MRP-1 activator project, CellTiter-Glo, duplicate (AID 807;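 active = viability increase at or above a cutoff of the median across tested compounds plus 3 SD, cut at about 8.5% in these data, passing the limit was not always enough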;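 also: compound pretreatment 18-22 h then 72 h combined with doxorubicin; 0% = doxorubicin alone and 100% = vehicle without doxorubicin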); details: H69AR viability with doxorubicin, CellTiter-Glo luminescence; at 10 µM; stronger effect = higher value
[12] = growth suppression of beta-catenin knockout HCT116, pilot screen, human colon tumor cells (AID 823;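 active = cell viability at or below a set limit in both duplicate runs, the limit being the all-compound median minus 4 SD, cut at about 23% in these data, passing the limit was not always enough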;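 also: 0% = wells killed by 20 µM Hyamine and 100% = untreated DMSO cell wells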); details: CellTiter-Glo, 60 h, at 10 µM, stronger effect = lower value
[13] = growth suppression of PTEN-deleted HCT116, pilot screen, cell-based, HCT116 clonal line, CellTiter-Glo (AID 824;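 active = viability at or below 27.92% in each of two runs, the all-compound median minus 4 SD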;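 also: 0% = 20 µM Hyamine control and 100% = vehicle cell control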); details: 60 h, at 10 µM, stronger effect = lower value
[14] = inhibitors of the yeast RAM network, pilot screen, dse1pr::URA3 reporter, 5-FOA selection (AID 869;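 active = inhibition over a set limit, the all-compound mean plus 3 SD, in both replicate runs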;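 also: 0% = DMSO wells with no growth and 100% = 10 µM 1-NA-PP1 with full growth; RAM network block rescues cells from 5-FOA so hits raise OD615 growth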); details: S. cerevisiae dse1pr::URA3 5-FOA growth, OD615, 2 d; at 10 µM; stronger effect = higher value; strain carries analog-sensitive mutant Cbk1 kinase
[15] = RAM signaling pathway blockade in yeast – S. cerevisiae, Pdr1DBD-CYC8 efflux-inhibited sensitized strain, primary screen (AID 1298;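 active = RAM network inhibition above 8.4% in each of two replicates, 3 SD over the compound average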;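 also: 0% = DMSO untreated cells without growth and 100% = 10 µM 1-NA-PP1 full growth; higher means more yeast growth rescued from 5-FOA killing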); details: S. cerevisiae cbk1-as DSE1-URA3 strain, 5-FOA growth OD615, 2 d; at 50 µM; stronger effect = higher value
[16] = H69AR cells + 2 uM doxorubicin, measured here: viability with 2 uM doxorubicin, stronger effect = lower value
[17] = H69AR cells, compound alone cytotoxicity

Chain of Receptor tyrosine-protein kinase erbB-2 (Homo sapiens) (P04626 whole entry, looked up): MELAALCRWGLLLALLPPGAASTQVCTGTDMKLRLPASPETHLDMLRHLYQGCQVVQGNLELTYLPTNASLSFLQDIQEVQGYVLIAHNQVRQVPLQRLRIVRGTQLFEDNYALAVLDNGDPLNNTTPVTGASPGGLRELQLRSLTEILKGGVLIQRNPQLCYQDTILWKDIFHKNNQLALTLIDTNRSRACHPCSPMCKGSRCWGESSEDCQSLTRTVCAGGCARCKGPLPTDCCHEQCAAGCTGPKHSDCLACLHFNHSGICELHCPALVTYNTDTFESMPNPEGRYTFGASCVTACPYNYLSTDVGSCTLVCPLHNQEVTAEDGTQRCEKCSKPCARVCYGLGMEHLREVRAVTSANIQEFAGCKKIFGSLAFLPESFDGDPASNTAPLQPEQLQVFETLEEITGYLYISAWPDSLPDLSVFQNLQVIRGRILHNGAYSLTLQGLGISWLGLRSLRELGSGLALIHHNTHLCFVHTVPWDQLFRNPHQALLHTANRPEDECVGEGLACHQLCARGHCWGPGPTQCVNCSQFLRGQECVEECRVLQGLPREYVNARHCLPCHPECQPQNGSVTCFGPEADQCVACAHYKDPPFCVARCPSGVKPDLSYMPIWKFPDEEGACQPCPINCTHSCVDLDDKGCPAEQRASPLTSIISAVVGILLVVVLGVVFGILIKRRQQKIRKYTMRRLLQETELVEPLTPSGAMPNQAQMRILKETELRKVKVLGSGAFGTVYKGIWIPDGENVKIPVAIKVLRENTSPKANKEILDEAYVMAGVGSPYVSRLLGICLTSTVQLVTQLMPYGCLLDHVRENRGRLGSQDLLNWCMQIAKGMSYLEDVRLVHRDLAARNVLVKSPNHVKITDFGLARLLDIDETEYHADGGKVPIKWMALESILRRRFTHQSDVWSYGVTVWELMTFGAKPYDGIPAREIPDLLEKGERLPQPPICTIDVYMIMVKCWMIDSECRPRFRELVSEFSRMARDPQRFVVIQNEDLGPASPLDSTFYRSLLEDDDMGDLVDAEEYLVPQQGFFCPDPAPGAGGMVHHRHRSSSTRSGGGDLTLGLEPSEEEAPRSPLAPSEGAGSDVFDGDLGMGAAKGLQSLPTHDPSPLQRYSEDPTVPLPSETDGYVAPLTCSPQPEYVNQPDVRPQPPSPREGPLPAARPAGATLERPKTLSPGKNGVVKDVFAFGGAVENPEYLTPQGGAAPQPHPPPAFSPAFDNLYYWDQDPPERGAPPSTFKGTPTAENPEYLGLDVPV

Structure (SMILES)	viability [1] [%]	Her2 level [2]	viability [3]	viability [4]	viability [5]	differential viability (reversal) ([6]; H69AR cells + 2 uM doxorubicin)	viability [6, 16] [%]	viability [6, 17] [%]	inhibition [7]	inhibition [8]	growth inhibition [9]	growth inhibition [10]	viability increase [11]	viability [12]	viability [13]	inhibition [14]	RAM network inhibition [15]
CCN(CC)CCNC(=O)c1ccc(CS(=O)(=O)c2ccc(Br)cc2)o1	92.5	110% (inactive)	92.5% (inactive)	100% (inactive)	95.9% (inactive)	5.79% (inactive)	90.1	95.9	-0.26% (inactive)	0.17% (inactive)	-12.3% (inactive)	-17.7% (inactive)	-2.1% (inactive)	97.1% (inactive)	96.5% (inactive)	0.92% (inactive)	0.74% (inactive)
CCOC(=O)N1CCN(C(=O)CSc2nnc(COc3ccccc3)o2)CC1	92.5	89.5% (inactive)	92.5% (inactive)	95.2% (inactive)	97.2% (inactive)	9.01% (inactive)	88.2	97.2	2.67% (inactive)	-7.21% (inactive)	-8.08% (inactive)	1.67% (inactive)	1.41% (inactive)	99.4% (inactive)	100% (inactive)	-0.34% (inactive)	7.1% (inactive)
COc1ccc(-n2c(Cc3cccn3C)nnc2SCC(=O)Nc2ccccc2)cc1	88.5	104% (inactive)	88.5% (inactive)	99% (inactive)	82.2% (inactive)	-6.77% (inactive)	88.9	82.2	-5.87% (inactive)	4% (inactive)	1.29% (inactive)	15.6% (inactive)	-2.51% (inactive)	99.5% (inactive)	85.3% (inactive)	2.68% (inactive)	2.14% (inactive)
CCc1ccc(C2CC(c3cccc(OC)c3)n3nc(N)nc3N2)cc1 (stereo not drawn)	90	92% (inactive)	90% (inactive)	113% (inactive)	105% (inactive)	7.42% (inactive)	97.5	105	2.31% (inactive)	4.83% (inactive)	-0.21% (inactive)	12% (inactive)	2.74% (inactive)	93.3% (inactive)	81.1% (inactive)	1.21% (inactive)	4.95% (inactive)
CCOC(=O)C1CCCN(C(=O)c2cn(C)c(=O)c3cc(OC)c(OC)cc23)C1 (stereo not drawn)	96.5	99.5% (inactive)	96.5% (inactive)	94.2% (inactive)	91% (inactive)	-9.49% (inactive)	101	91	-3.38% (inactive)	4.43% (inactive)	-11.5% (inactive)	-4.87% (inactive)	-3.62% (inactive)	97% (inactive)	90.7% (inactive)	1.17% (inactive)	1.13% (inactive)
CCn1c(SCC(=O)Nc2ccc(Cl)cc2)nnc1C1CC1	92.5	95.5% (inactive)	92.5% (inactive)	84.2% (inactive)	74.7% (inactive)	11.1% (inactive)	63.7	74.7	-2.27% (inactive)	1.67% (inactive)	5.96% (inactive)	1.14% (inactive)	-4.1% (inactive)	102% (inactive)	97.8% (inactive)	0.85% (inactive)	3.74% (inactive)
Cc1cc(C)n2nc(S(=O)(=O)N(C)c3ccccc3)nc2n1	103	102% (inactive)	103% (inactive)	88.2% (inactive)	94.5% (inactive)	0.67% (inactive)	93.9	94.5	-5.6% (inactive)	4.17% (inactive)	-16.1% (inactive)	-13.7% (inactive)	-1.5% (inactive)	104% (inactive)	98.1% (inactive)	3.53% (inactive)	1.62% (inactive)
CCc1cccc(NC(=O)Cn2cc3c(n2)CCCC3)c1	105	95.5% (inactive)	105% (inactive)	89.8% (inactive)	94.8% (inactive)	4.52% (inactive)	90.3	94.8	-4.53% (inactive)	-3.11% (inactive)	-17.8% (inactive)	-2.27% (inactive)	-1.41% (inactive)	96.6% (inactive)	97.2% (inactive)	1.69% (inactive)	0.42% (inactive)
COc1cc2c(cc1OC)C(C)N(C(=O)Cn1ncc3c1-c1ccccc1OC3)CC2 (stereo not drawn)	90.5	104% (inactive)	90.5% (inactive)	111% (inactive)	87.2% (inactive)	0.365% (inactive)	86.9	87.2	-2.31% (inactive)	2.33% (inactive)	-9.09% (inactive)	-8.14% (inactive)	-2.56% (inactive)	89.5% (inactive)	89.8% (inactive)	0.41% (inactive)	1.88% (inactive)
C=C(C)c1cccc(C(C)(C)NC(=O)NCC2CCCO2)c1 (stereo not drawn)	94	98% (inactive)	94% (inactive)	79.9% (inactive)	93.7% (inactive)	7.16% (inactive)	86.5	93.7	0.77% (inactive)	-8.5% (inactive)	-6.62% (inactive)	-9.92% (inactive)	-0.54% (inactive)	94.7% (inactive)	96.2% (inactive)	1.77% (inactive)	1.07% (inactive)
CSc1ccccc1NC(=O)c1cnc2n(c1=O)CCS2	97.5	82.5% (inactive)	97.5% (inactive)	111% (inactive)	84.7% (inactive)	-6.53% (inactive)	91.3	84.7	-1.87% (inactive)	-1.33% (inactive)	-10.6% (inactive)	3.57% (inactive)	-0.39% (inactive)	105% (inactive)	85.8% (inactive)	2.75% (inactive)	-0.78% (inactive)
O=C1CCCCCC1C1(O)C(=O)Nc2ccccc21 (stereo not drawn)	100	96.5% (inactive)	100% (inactive)	87.9% (inactive)	95.7% (inactive)	1.21% (inactive)	94.4	95.7	-4.68% (inactive)	-1.67% (inactive)	-0.65% (inactive)	-10.4% (inactive)	-2.3% (inactive)	99.7% (inactive)	95% (inactive)	1.43% (inactive)	1.29% (inactive)
CC(=O)C1=C(C)Nc2ncnn2C1c1cccc(OCc2ccccc2)c1 (stereo not drawn)	102	104% (inactive)	102% (inactive)	115% (inactive)	88.6% (inactive)	-5.64% (inactive)	94.2	88.6	-4% (inactive)	1.5% (inactive)	-3.25% (inactive)	-0.16% (inactive)	-0.76% (inactive)	92.4% (inactive)	93.5% (inactive)	1.94% (inactive)	4.69% (inactive)
CCc1ccccc1N1CC23C=CC(O2)C(C(=O)O)C3C1=O (stereo not drawn)	102	93.5% (inactive)	102% (inactive)	101% (inactive)	86.7% (inactive)	-2.65% (inactive)	89.3	86.7	-7.2% (inactive)	0.83% (inactive)	1.68% (inactive)	-5.72% (inactive)	1.1% (inactive)	96% (inactive)	102% (inactive)	0.365% (inactive)	1.2% (inactive)
COc1ccc(Cl)cc1S(=O)(=O)N1CCN(c2ccc(F)cc2)CC1	80	82% (inactive)	80% (inactive)	90.1% (inactive)	75.8% (inactive)	-11.6% (inactive)	87.4	75.8	4.23% (inactive)	12.7% (inactive)	-13% (inactive)	-15.5% (inactive)	-2.08% (inactive)	82.4% (inactive)	89.7% (inactive)	-0.355% (inactive)	1.85% (inactive)
CC(=O)Nc1ccc(S(=O)(=O)Nc2nc3c(s2)CCCC3)cc1	106	103% (inactive)	106% (inactive)	106% (inactive)	99.5% (inactive)	11.5% (inactive)	88	99.5	-8.93% (inactive)	-9.52% (inactive)	4.96% (inactive)	12.8% (inactive)	-1.41% (inactive)	95.1% (inactive)	90.7% (inactive)	1.9% (inactive)	2.5% (inactive)
Cc1cc(C)c(C#N)c(SCC(=O)Nc2ccc(S(=O)(=O)Nc3onc(C)c3C)cc2)n1	90.5	97% (inactive)	90.5% (inactive)	82.4% (inactive)	87.4% (inactive)	-9.41% (inactive)	96.8	87.4	-3.73% (inactive)	0.33% (inactive)	-1.4% (inactive)	7.54% (inactive)	-0.72% (inactive)	109% (inactive)	100% (inactive)	1.98% (inactive)	2.19% (inactive)
O=C(Cn1nc(Cc2ccncc2)c2ccccc2c1=O)N1CCc2ccccc2C1	83	100% (inactive)	83% (inactive)	95.3% (inactive)	96.5% (inactive)	5.38% (inactive)	91.1	96.5	-0.27% (inactive)	-3.77% (inactive)	-1.69% (inactive)	3.79% (inactive)	-2.78% (inactive)	103% (inactive)	103% (inactive)	1.33% (inactive)	3% (inactive)
CC1CCC(NC(=O)Cn2ncc3ccccc32)CC1 (stereo not drawn)	106	108% (inactive)	106% (inactive)	107% (inactive)	95.5% (inactive)	7.93% (inactive)	87.6	95.5	-3.47% (inactive)	-8% (inactive)	-9.46% (inactive)	1.29% (inactive)	-0.27% (inactive)	97.9% (inactive)	100% (inactive)	1.21% (inactive)	1.78% (inactive)
